How the values were obtained:
Assay type in all cases: functional
[1] = molecular target: Solute carrier family 2, facilitated glucose transporter member 1 (Homo sapiens) (UniProt P11166); assay: ST_JUDE_LEISH: Cytotoxicity at 2uM final concentration against transgenic Leishmania Mexicana promastigotes LmGLUT1 that are glucose transport deficient and complemented with the human glucose transporter GLUT1. Activity is measured by DNA content using SYBR green in vitro
[2] = molecular target: Hexose transporter 1 (Plasmodium falciparum) (UniProt O97467); assay: ST_JUDE_LEISH: Cytotoxicity at 2uM final concentration against transgenic Leishmania Mexicana promastigotes LmPfHT that are glucose transport deficient and complemented with the Plasmodium falciparum hexose transporter. Activity is measured by DNA content using SYBR green in vitro
[3] = molecular target: Glucose transporter (Leishmania mexicana) (UniProt O61059); assay: ST_JUDE_LEISH: Cytotoxicity at 2uM final concentration against transgenic Leishmania Mexicana promastigotes LmGT2 that are glucose transport deficient and complemented with the L. Mexicana glucose transporter 2. Activity is measured by DNA content using SYBR green in vitro

Chain of Solute carrier family 2, facilitated glucose transporter member 1 (Homo sapiens) (P11166 whole entry): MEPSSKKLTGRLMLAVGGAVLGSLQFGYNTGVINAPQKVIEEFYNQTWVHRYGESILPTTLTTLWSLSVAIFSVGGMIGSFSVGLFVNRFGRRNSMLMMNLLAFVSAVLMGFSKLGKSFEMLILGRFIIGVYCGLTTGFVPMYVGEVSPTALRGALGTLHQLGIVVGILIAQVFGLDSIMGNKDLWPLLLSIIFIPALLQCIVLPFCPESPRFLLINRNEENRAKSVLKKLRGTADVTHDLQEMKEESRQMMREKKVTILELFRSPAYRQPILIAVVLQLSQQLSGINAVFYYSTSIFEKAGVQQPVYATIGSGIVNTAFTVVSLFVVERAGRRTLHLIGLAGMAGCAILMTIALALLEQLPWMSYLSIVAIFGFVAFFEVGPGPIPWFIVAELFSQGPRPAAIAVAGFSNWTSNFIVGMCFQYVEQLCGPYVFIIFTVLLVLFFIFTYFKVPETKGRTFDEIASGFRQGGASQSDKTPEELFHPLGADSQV

## COc1cccc2c(Oc3ccccc3C)ccnc12
[1]
  inhibition: -0.44%
[2]
  inhibition: -1.86%
[3]
  inhibition: 0.33%

## Clc1cnc2ccc3c(c2c1CCN1CCC(NCc2cc4c(cn2)OCCO4)CC1)OCCO3
[1]
  inhibition: 27.3%
[2]
  inhibition: 42.2%
[3]
  inhibition: 14.9%

## COc1ccc2c(NN=Cc3cccc(C)n3)ccnc2c1
[1]
  inhibition: 4.32%
[2]
  inhibition: 5.22%
[3]
  inhibition: 5.4%

## Cc1ccc(-n2c(Cc3cccc4ccccc34)nnc2SCCC#N)c(C)c1
[1]
  inhibition: 5.99%
[2]
  inhibition: 5.29%
[3]
  inhibition: 8.9%

## CCCC(=O)Nc1ccc(OCCCN(Cc2cccc(C(F)(F)F)c2)c2ccc(C#N)c(C(F)(F)F)c2)cc1
[1]
  inhibition: 2.19%
[2]
  inhibition: 2.43%
[3]
  inhibition: 1.64%

## COc1ccc(C2N=C(N)N=C(N)N2c2ccc(Cl)cc2)cc1OC (stereo not drawn)
[1]
  inhibition: 2.61%
[2]
  inhibition: 2.52%
[3]
  inhibition: 2.93%

## Cc1c(N=O)cc(C(C)(C)C)c(O)c1C(=O)Nc1ccc([N+](=O)[O-])cc1Cl
[1]
  inhibition: 2.33%
[2]
  inhibition: 5.18%
[3]
  inhibition: -0.56%

## Oc1cccc(CNCCCN(Cc2ccccc2)c2ccccc2)c1
[1]
  inhibition: 1.74%
[2]
  inhibition: -0.63%
[3]
  inhibition: 0.16%

## CSc1cccc(NC(=O)c2cc3ccccc3oc2=O)c1
[1]
  inhibition: 0.58%
[2]
  inhibition: 0.06%
[3]
  inhibition: -3.2%

## Cc1ccc(NC(=O)c2cn(-c3ccccc3)nc2-c2ccc(F)cc2)cc1[N+](=O)[O-]
[1]
  inhibition: 4.38%
[2]
  inhibition: 3.28%
[3]
  inhibition: 1.86%

## COc1ccccc1CCN(C)CCN1CCC(NC(=O)c2ccc(-c3ccc(C(F)(F)F)cc3)cc2)CC1
[1]
  inhibition: 1.81%
[2]
  inhibition: 1.97%
[3]
  inhibition: 1.05%

## CCCC(CCC)n1ccc2c3c(N)nc(N)nc3ccc21
[1]
  inhibition: 59.8%
[2]
  inhibition: 70.1%
[3]
  inhibition: 44.5%

## CCOC(=O)C1=C(C)N=c2sc(=Cc3ccccc3O)c(=O)n2C1c1ccc(OC)c2ccccc12 (stereo not drawn)
[1]
  inhibition: -1.25%
[2]
  inhibition: -0.06%
[3]
  inhibition: -1.57%

## O=C(CCn1c2ccccc2c2ccccc21)NN=Cc1ccco1
[1]
  inhibition: 7.25%
[2]
  inhibition: 5.11%
[3]
  inhibition: 4.19%

## CC(=O)c1ccc(S(=O)(=O)N2CCC(C(=O)Nc3ccccc3N3CCCC3)CC2)cc1
[1]
  inhibition: 0.87%
[2]
  inhibition: 0.67%
[3]
  inhibition: -0.38%

## CCN(CC)CCCC(C)Nc1ccnc2[nH]c3ccccc3c12 (stereo not drawn)
[1]
  inhibition: 6.4%
[2]
  inhibition: 6.62%
[3]
  inhibition: 4.63%

## O=C(CSc1ccccn1)Nc1c(F)cccc1F
[1]
  inhibition: 3.81%
[2]
  inhibition: 3.5%
[3]
  inhibition: 2.68%

## COc1ccc(C2CC(c3cccs3)=NN2C(=O)COc2cccc3c2CCCC3O)cc1OC (stereo not drawn)
[1]
  inhibition: -1.84%
[2]
  inhibition: -0.04%
[3]
  inhibition: 4.14%

## Cc1cc(CN2CCC(Nc3ncc(-c4ccsc4)c4nc(C(F)(F)F)ccc34)CC2)no1
[1]
  inhibition: 5.49%
[2]
  inhibition: 6.03%
[3]
  inhibition: 5.5%

## CC(=O)Nc1ncc(C(=O)Nc2cccc(-c3ccc(-c4nc5cccc(C)c5[nH]4)cc3)c2)s1
[1]
  inhibition: 0.14%
[2]
  inhibition: 0.54%
[3]
  inhibition: 0.54%

## COc1cc2c(cc1C=CC(=O)N1CCN(Cc3nc(O)c4c(C)c(C)sc4n3)CC1)OC(C)C2 (stereo not drawn)
[1]
  inhibition: 1.98%
[2]
  inhibition: 3.73%
[3]
  inhibition: 2.08%

## COCCNCc1ncsc1-c1ccc2c(Nc3cc(O)c(Cl)cc3F)ccnc2c1
[1]
  inhibition: 3.19%
[2]
  inhibition: 3.29%
[3]
  inhibition: 1.41%

## O=C(Nc1ccc2ccccc2n1)c1ccccc1-c1ccccc1
[1]
  inhibition: -0.59%
[2]
  inhibition: 2.19%
[3]
  inhibition: -0.78%

## Cc1ccc(CN2CCCN(Cc3cccc(C(=O)Nc4ccc(C(C)(C)C)cc4)c3)CC2)s1
[1]
  inhibition: 7.92%
[2]
  inhibition: 2.76%
[3]
  inhibition: 0.76%

## O=C(Nc1ccc(C(F)(F)F)cc1)c1cccc(S(=O)(=O)NC2CCN(CC3CCCCC3)CC2)c1
[1]
  inhibition: 5.27%
[2]
  inhibition: 5.53%
[3]
  inhibition: 4.52%

## Cc1c(Cn2nc(Cl)c(N3CCNCC3)cc2=O)cccc1NC(=O)Nc1ccc(-c2ccccc2)cc1
[1]
  inhibition: -2.62%
[2]
  inhibition: -2.29%
[3]
  inhibition: -0.03%

## CC(=NNC(=N)N)c1ccc2ccc3ccccc3c2c1
[1]
  inhibition: 0.27%
[2]
  inhibition: 1.38%
[3]
  inhibition: 0.74%

## CC(C)(C)c1ccc(NC(=O)c2cccc(CN3CCN(Cc4cccc(O)c4)CC3)c2)cc1
[1]
  inhibition: 0.93%
[2]
  inhibition: -0.15%
[3]
  inhibition: 0.64%

## Cn1nccc1C(=O)NCCNCc1ccc(-c2ccc(-c3nc4cc(C(F)(F)F)ccc4[nH]3)s2)cc1
[1]
  inhibition: 0.47%
[2]
  inhibition: -0.52%
[3]
  inhibition: 0.87%

## CC(=O)c1cccc2[nH]c(C(=O)NC3CCC(CCN4CCc5ccc(C#N)cc5C4)CC3)cc12 (stereo not drawn)
[1]
  inhibition: 4.5%
[2]
  inhibition: 4.09%
[3]
  inhibition: 2.51%

## CCN(CC)CCN(Cc1ccc(-c2ccc(C(F)(F)F)cc2)cc1)C(=O)Cn1c(CCc2cccc(F)c2F)nc(=O)c2ccc(C(F)(F)F)cc21
[1]
  inhibition: 1.5%
[2]
  inhibition: 1.49%
[3]
  inhibition: 1.99%

## Cc1cc(OCCN2CCCCC2)ccc1NC(=O)c1cccc2c(=O)n(Cc3ccc(Cl)cc3)cnc12
[1]
  inhibition: 103%
[2]
  inhibition: 104%
[3]
  inhibition: 105%

## CC(=O)Nc1ccc(C(=O)NC2CCN(c3ccnc4cc(Cl)ccc34)C2)cc1 (stereo not drawn)
[1]
  inhibition: 0.36%
[2]
  inhibition: 0.28%
[3]
  inhibition: 1.4%

## COc1ccc2nccc([C@@H](O)CN3CCC(NCc4ccc5nc[nH]c(=O)c5c4)CC3)c2c1
[1]
  inhibition: 1.63%
[2]
  inhibition: -1.56%
[3]
  inhibition: -1.45%

## COc1ccc(OCC(O)CN(Cc2ccccc2OC)C(=O)Nc2ccc(Br)cc2)cc1 (stereo not drawn)
[1]
  inhibition: 6.41%
[2]
  inhibition: 4.6%
[3]
  inhibition: 1.1%

## CCOC(=O)c1ccc(NC(=O)Nc2cccc(-c3cccc(-c4nc5cc(F)ccc5[nH]4)c3)c2)cc1
[1]
  inhibition: 0.68%
[2]
  inhibition: 2.75%
[3]
  inhibition: 3.67%
